Hit rate of the full screen: of about 310,000 compounds, about 14,000 (4.5%) showed an effect of 50% or more. Effects have a minus sign here. Only a selection was taken, and strong results are over-represented in it overall.
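Also: peak tail current of the secondary pulse compared with the same well before compound.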

The target in this test is human ether-à-go-go-related gene (hERG) potassium channel (human, UniProt Q12809). Description: primary screen, population patch clamp on CHO cells stably expressing hERG; higher = less effect of the substance.
human ether-à-go-go-related gene (hERG) potassium channel, sequence (Q12809 whole entry, looked up): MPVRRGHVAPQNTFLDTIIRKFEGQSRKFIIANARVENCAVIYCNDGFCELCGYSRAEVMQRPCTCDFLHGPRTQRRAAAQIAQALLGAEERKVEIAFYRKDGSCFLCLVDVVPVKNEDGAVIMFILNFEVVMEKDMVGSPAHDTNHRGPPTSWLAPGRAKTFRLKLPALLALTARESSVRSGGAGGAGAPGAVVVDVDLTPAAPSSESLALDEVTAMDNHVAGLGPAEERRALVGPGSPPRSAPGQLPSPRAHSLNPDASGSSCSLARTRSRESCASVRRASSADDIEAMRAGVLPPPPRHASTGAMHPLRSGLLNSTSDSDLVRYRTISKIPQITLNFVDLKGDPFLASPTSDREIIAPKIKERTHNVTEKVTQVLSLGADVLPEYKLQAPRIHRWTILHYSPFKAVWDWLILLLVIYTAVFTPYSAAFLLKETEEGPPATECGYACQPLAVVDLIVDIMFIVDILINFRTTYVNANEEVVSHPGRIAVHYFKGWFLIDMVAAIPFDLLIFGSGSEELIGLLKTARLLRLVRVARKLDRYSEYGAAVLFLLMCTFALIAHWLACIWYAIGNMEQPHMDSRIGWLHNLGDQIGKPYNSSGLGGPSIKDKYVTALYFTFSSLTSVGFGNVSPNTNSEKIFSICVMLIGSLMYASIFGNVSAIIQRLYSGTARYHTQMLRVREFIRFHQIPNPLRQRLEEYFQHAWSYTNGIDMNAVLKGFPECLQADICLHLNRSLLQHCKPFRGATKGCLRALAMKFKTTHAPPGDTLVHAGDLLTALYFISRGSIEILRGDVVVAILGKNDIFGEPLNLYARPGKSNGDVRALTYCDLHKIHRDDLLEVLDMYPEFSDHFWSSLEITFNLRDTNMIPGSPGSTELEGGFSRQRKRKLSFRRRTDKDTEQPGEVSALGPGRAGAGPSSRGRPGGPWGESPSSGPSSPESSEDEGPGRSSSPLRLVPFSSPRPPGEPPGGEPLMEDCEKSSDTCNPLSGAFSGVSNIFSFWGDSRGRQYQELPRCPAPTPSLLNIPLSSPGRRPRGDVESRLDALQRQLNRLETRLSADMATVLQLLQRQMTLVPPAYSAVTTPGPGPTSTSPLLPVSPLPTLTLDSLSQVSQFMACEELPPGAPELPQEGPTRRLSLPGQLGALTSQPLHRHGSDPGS
Turning to `OCCNc1nc2nonc2nc1NCCO`, the “hERG current change (%, negative = inhibition) at 10uM” value is 11%. The same measure for `C/C(=N/NS(=O)(=O)c1ccc(C)cc1)c1ccc(NC(=O)C(F)(F)F)cc1`: 10.7%; for `CCc1nnc(NC(=O)CCC(=O)N2CCN(CCOc3ccc(C)cc3)CC2)s1`: -20.2%; for `COc1ccccc1NC(=O)CN1CCN(CC(=O)Nc2ccc3c(c2)OCO3)CC1`: -72%. The same measure for `CCCCN(CCCC)S(=O)(=O)c1ccc(NC(=O)CN2CCOCC2)cc1`: -53.6%; for `Cc1oc(C(C)(C)C)cc1C(=O)N1CCN(c2ccc(C(F)(F)F)cn2)CC1`: -5.33%; for `CCCCc1nc(C(N)=O)c2[nH]c(=O)n(-c3ccc(OC)cc3OC)c2n1`: 1.88%. The same measure for `CCn1c(=O)cc(OCC(=O)NCc2ccco2)c2ccccc21`: 0.766%; for `CCCCN(CCCNC(=O)CN1C(=O)COc2ccccc21)c1ccccc1`: -26%; for `CN1CCN(S(=O)(=O)c2ccc(Nc3cccc(Cl)c3)c([N+](=O)[O-])c2)CC1`: -20.7%. For the compound `CC(NC(=O)[C@H](C)NC(=O)c1ccco1)c1ccc(S(N)(=O)=O)cc1` (some centres unmarked), the “hERG current change (%, negative = inhibition) at 10uM” value is 18.9%. As for `O=c1c2c(nc3c(-c4ccccc4)c[nH]n13)CCC2`, the “hERG current change (%, negative = inhibition) at 10uM” value is given as 10.9%. Turning to `N=c1c(C(=O)NCC2CCCO2)cc2c(=O)n3ccccc3nc2n1Cc1cccnc1` (centres unmarked), the “hERG current change (%, negative = inhibition) at 10uM” value is listed as -72.9%. Take `COc1ccc(C(=O)COC(=O)CN2C(=O)C3C4CCC(C4)C3C2=O)cc1` (centres unmarked): the “hERG current change (%, negative = inhibition) at 10uM” value is -17.9%. For the compound `CCN(CC(=O)NCc1cccs1)C(=O)CCCOc1ccccc1`, the “hERG current change (%, negative = inhibition) at 10uM” value was -35.2%.

In the case of `CN(C)CCC(Oc1ccccc1OCc1ccccc1)c1ccccc1.O=C(O)C(=O)O` (centres unmarked), the “hERG current change (%, negative = inhibition) at 10uM” value is -68.6%. The same measure for `CN1CCN(C(=O)c2ccc(CS(=O)Cc3ccc(Cl)cc3)o2)CC1` (centres unmarked): 13.1%.

Regarding `O=C(Nc1nnc(-c2cccs2)o1)C1CC1`, the “hERG current change (%, negative = inhibition) at 10uM” value came out at 3.93%. The value for `CCCSc1nsc(NC(=O)CC)n1` was -30.5%. The same measure for `COc1cccc(-n2c(C)c3c(OC)cccc(=O)c3c2C)c1`: -11.8%; for `CCN(CC)S(=O)(=O)c1cccc(-c2nnc(SCc3nc4ccccc4s3)o2)c1`: -3.82%. The same measure for `Cc1ccc(S(=O)(=O)N2[C@@H](c3cccc(Cl)c3)C(C(=O)O)=CC[C@H]2c2cccs2)cc1`: 13.7%; for `COC(=O)c1oc2nc(C)cc(C)c2c1N`: -4.33%. As to `CCS(=O)(=O)N1CCC(C(=O)NCCN2CCN(Cc3ccccc3)CC2)CC1`, the “hERG current change (%, negative = inhibition) at 10uM” value is 2.07%.

Consider `COc1ccc(C2=NOC(C(=O)N3CCN(C(=O)c4ccco4)CC3)C2)cc1OC` (centres unmarked), for which the “hERG current change (%, negative = inhibition) at 10uM” value was 0.127%.

Turning to `COCCCn1c(SCC(N)=O)nnc1-c1ccccc1`, the “hERG current change (%, negative = inhibition) at 10uM” value came out at -0.75%. Take `O=C(CN1CCOCC1)Nc1ncc(Br)cc1Br`: the “hERG current change (%, negative = inhibition) at 10uM” value is reported as -20.3%. In the case of `Cn1c(CNc2ccc(Cl)cc2)nnc1SCCN1CCCCC1`, the “hERG current change (%, negative = inhibition) at 10uM” value is -46.4%. The same measure for `O=C(CCN1CCOCC1)Nc1c(-c2ccccc2)c2cc(Br)ccc2[nH]c1=O`: -11.9%; for `Cc1cccc(Nc2ccc(S(=O)(=O)N3CCOCC3)cc2[N+](=O)[O-])c1`: -30.2%. The value for `Cc1ccc(-n2c(=O)[nH]c3c(C(N)=O)nc(C(C)C)nc32)cc1` was 15.1%. The value for `O=C(c1nc2ccccn2c1CNCC1OCCc2ccccc21)N1CCOCC1` (centres unmarked) was -0.852%; that for `Cc1cc(F)ccc1S(=O)(=O)Nc1ccc(C(=O)N2CCCCCC2)cc1` was -27.6%.

With `O=C(CSc1nc(=O)n(CCCN2CCOCC2)c2c1CCCC2)Nc1ccc(F)cc1`, the “hERG current change (%, negative = inhibition) at 10uM” value is given as -43.7%. The value for `O=C(c1ccc(OC2CCN(CCCc3ccccc3)CC2)cc1)N1CCCC1` was -69.8%.

Regarding `COc1ccc2c(c1)C(c1ccc(N3CCOCC3)cc1)=NNC(c1cccnc1)=N2`, the “hERG current change (%, negative = inhibition) at 10uM” value turned out to be -5.34%. Consider `O=c1[nH][nH]cc1C=Nc1ccc(Oc2ccccc2)cc1`, for which the “hERG current change (%, negative = inhibition) at 10uM” value is recorded as 11.6%. The value for `Cc1ccc(NC(/C=C/N(C)C)=C/C(=O)C(F)(F)F)c(C)c1` was -56.7%; that for `COc1ccc(C(C)=O)cc1CN1C(=O)C(C)N(c2ccc(C)cc2)C1=O` (centres unmarked) was -25.4%. For `CC(=O)Oc1ccc(-c2ccc(C(=O)OCC(=O)N(C)CC(=O)Nc3ccccc3Cl)cc2)cc1`, the “hERG current change (%, negative = inhibition) at 10uM” value is -68.9%.

In the case of `CCN(C(=O)COC(=O)c1cc(S(=O)(=O)Nc2c(C)n(C)n(-c3ccccc3)c2=O)ccc1Cl)C1CCCCC1`, the “hERG current change (%, negative = inhibition) at 10uM” value was found to be -49.9%. In the case of `COc1ccc([N+](=O)[O-])cc1NC(=O)CSCc1ccccc1C`, the “hERG current change (%, negative = inhibition) at 10uM” value was -7.85%.

As to `COCc1cc(=O)n2[nH]c(-c3cccc(Br)c3)cc2n1`, the “hERG current change (%, negative = inhibition) at 10uM” value is on record as -24.2%. The value for `O=C1C2CCCCC2C(=O)N1c1ccc(NC2CCN(Cc3ccccc3)CC2)c([N+](=O)[O-])c1` (centres unmarked) was -42.1%; that for `O=C(COC(=O)CCNS(=O)(=O)c1cccc(C(F)(F)F)c1)NC(=O)NC1CCCCC1` was -14.4%. As for `COc1ccc(-n2ncc3c2CC(C)(C)CC3NC(=O)CCc2c(C)noc2C)cc1` (centres unmarked), the “hERG current change (%, negative = inhibition) at 10uM” value is -21.7%. The value for `O=C(CNC(=O)C1COc2ccccc2O1)N/N=C\c1ccccc1Cl` (centres unmarked) was 4.64%; that for `CCc1noc(C)c1C(=O)OC(C)C(=O)Nc1ccccc1OC` (centres unmarked) was -12.8%. The value for `COc1cccc(-n2cc3c(=O)n(C)c(=O)n(C)c3c2)c1` was -3.89%; that for `CN(C)c1cccc(C(=O)Nc2nnc(Cc3ccccc3)s2)c1` was 0.344%. The value for `CCOC(=O)CN1C(=O)S/C(=C/c2ccc(C)o2)C1=O` was -72.7%; that for `CC(C)CCn1c(SCC(N)=O)nc2c1c(=O)n(C)c(=O)n2C` was 6.57%; that for `Fc1ccc(N2CCN(Cc3ccc4c(c3)OCO4)CC2)cc1` was -51.3%.

Consider `COc1cc(NC(=O)c2ccc3c(c2)OCO3)ccc1NC(=O)c1ccco1`, for which the “hERG current change (%, negative = inhibition) at 10uM” value is recorded as 10.4%. The same measure for `CCCC(C)NCC(=O)Nc1ccccc1-c1ccccc1.O=C(O)C(=O)O` (centres unmarked): -21.5%; for `COc1ccccc1C(=O)COC(=O)CSC(C)C(=O)Nc1cc(C)on1` (centres unmarked): -13.7%; for `CCOCCCNC(=O)C1CCN(Cc2ccc(OCc3ccccc3)c(OC)c2)CC1.O=C(O)C(=O)O`: -43.3%.

As to `CCOC(=O)N1CCN(C(=O)CN(Cc2ccc(Cl)cc2)S(C)(=O)=O)CC1`, the “hERG current change (%, negative = inhibition) at 10uM” value is on record as -15.5%.

In the case of `Cc1cc(C(=O)NC2CCCc3ccccc32)ccc1[N+](=O)[O-]` (centres unmarked), the “hERG current change (%, negative = inhibition) at 10uM” value amounted to 9.18%.

For `O=C(c1ccc(Br)cc1)N1CCC(C(=O)N2CCN(c3ccccc3)CC2)CC1`, the “hERG current change (%, negative = inhibition) at 10uM” value is reported as -68.5%. Turning to `NC(=O)c1cc([N+](=O)[O-])cc2c1C=Cc1ccccc1O2`, the “hERG current change (%, negative = inhibition) at 10uM” value is 2.92%.

Regarding `Cc1ccc(C(=O)C[n+]2cc(-c3ccc(C)cc3)n3c2CCCCC3)cc1.[Br-]`, the “hERG current change (%, negative = inhibition) at 10uM” value is -53.1%. The same measure for `Cc1ccc(/C=N/NC(=O)CN2CCN(Cc3ccccc3)CC2)s1`: -55.8%; for `CCOC(=O)c1ccc(NC(=S)N(CCCN2CCCC2)Cc2cccs2)cc1`: -67.5%; for `COc1cccc(CNC(=O)CCC2CCCN(C(=O)c3cc(C)[nH]n3)C2)c1` (centres unmarked): 31.9%. The same measure for `CC(C)c1ccc(OCC(=O)Nc2ccc(S(=O)(=O)Nc3ccccn3)cc2)cc1`: 10.7%; for `NC(=O)C1CCN(C(=O)CCCCCn2c(=O)[nH]c3ccsc3c2=O)CC1`: 0.397%.

In the case of `N#C/C(C(=O)N1CCOCC1)=c1/s/c(=C\c2ccccn2)c(=O)n1-c1ccccc1`, the “hERG current change (%, negative = inhibition) at 10uM” value is 17.6%. For the compound `Cl.c1ccc(CNc2nc(NCc3ccccc3)c3ccccc3n2)cc1`, the “hERG current change (%, negative = inhibition) at 10uM” value is on record as 2.65%.

As for `O=C(Cn1c2ccccc2c2nc3n(c(=O)c21)CCS3)Nc1ccccc1C(F)(F)F`, the “hERG current change (%, negative = inhibition) at 10uM” value is reported as 15.1%.

As for `Cc1c(C)c(C)c2[nH]c(=S)[nH]c2c1C`, the “hERG current change (%, negative = inhibition) at 10uM” value is 24.9%. Consider `Cc1cc(C(=O)CSc2nn3c(=O)c(C(C)(C)C)nnc3s2)c(C)n1C`, for which the “hERG current change (%, negative = inhibition) at 10uM” value is 9.61%. Take `Cc1ccc(N2CCN(C(=O)c3ccccc3F)CC2)c(C)c1`: the “hERG current change (%, negative = inhibition) at 10uM” value is -8.81%. The same measure for `CN1C(=O)C(=Cc2ccc(-c3cccc(Cl)c3)o2)C(=O)N(C)C1=O`: 10.2%. The value for `COc1cccc(=O)c2c(C)n(-c3ccc(C(=O)O)cc3)c(C)c12` was 6.33%.

In the case of `Cn1c(SCCc2ccc([N+](=O)[O-])cc2)nccc1=O`, the “hERG current change (%, negative = inhibition) at 10uM” value was -59.9%.

Regarding `Cc1ccc2c(c1)c1c(n2CC(O)CN2CCCCCC2)CCCC1.Cl` (centres unmarked), the “hERG current change (%, negative = inhibition) at 10uM” value is reported as -65.6%. For the compound `CC1=C(C(=O)NC2CC(C)(C)Cc3c2cnn3-c2ccc(C)cc2)OCCO1` (centres unmarked), the “hERG current change (%, negative = inhibition) at 10uM” value turned out to be 3.64%.

Regarding `Cc1cc2c(N=NC(=O)C3CC3c3ccccc3)c(O)[nH]c2cc1Br` (centres unmarked), the “hERG current change (%, negative = inhibition) at 10uM” value is given as 0.687%. The value for `O=C(c1ccccc1F)N1CCN(Cc2nc3sc4c(c3c(=O)[nH]2)CCCC4)CC1` was -81.6%.

On to `CCC(=O)N(CCc1ccccc1)Cc1cc2cccc(C)c2[nH]c1=O`, for which the “hERG current change (%, negative = inhibition) at 10uM” value is on record as -14.4%.

Regarding `Cc1ccccc1COC(=O)c1cc([N+](=O)[O-])ccc1N1CCOCC1`, the “hERG current change (%, negative = inhibition) at 10uM” value was -18.8%. On to `Cc1nc(C(=O)NNC(=O)Nc2ccc(Cl)cc2)cs1`, for which the “hERG current change (%, negative = inhibition) at 10uM” value was determined as -0.711%.

Take `CCCCc1nnc(NC(=O)CSc2nc(O)c(-c3ccccc3)c(=O)[nH]2)s1`: the “hERG current change (%, negative = inhibition) at 10uM” value came out at 1.48%. The value for `Cc1ccc(Cn2c(SC3CCOC3=O)nc3ccccc3c2=O)cc1` (centres unmarked) was -42.9%; that for `CCCCn1c(=O)[nH]c(=O)c2c1nc(-c1ccccc1F)n2Cc1ccccc1OC` was 11.5%; that for `Cc1ccc(C)c2sc(N)nc12` was 22.6%. The value for `O=C(NCC1CC1)c1cc(-c2ccccc2)nn1CC1CC(c2cccc([N+](=O)[O-])c2)=NO1` (centres unmarked) was -60.8%. With `COc1cccc(C(=O)N2CCC(C(=O)NCc3ccco3)CC2)c1`, the “hERG current change (%, negative = inhibition) at 10uM” value is -14.9%.

The values above are taken from publication PMC4336329 (PLoS ONE, 2015).
